# Several values for one entry are separate records, joined by “and”; a condition that tells them apart may be missing. Identical values can stand only once. Results filed as inconclusive are left out. Some structures have more than one record in an assay (separate samples or runs), and their calls can disagree. Activity calls are given as the source filed them. Unless noted, calls follow the shape of the full dose curve.
# What was measured:
# [1] = Primary qHTS to identify inhibitors of SARS-CoV-2 cell entry (AID 1645846); also: nearly all actives have a fitted effect of over 45% in size; also: potency is read from the fitted curve at half-maximal effect
# In short: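 HEK293-ACE2 (Expi293F, stable hACE2), 1500 cells/well, o/n 37C; cpd 23 nL pin, 1 h; MLV-PP w/ SARS-CoV-2-S (Wuhan-Hu-1, Δ19 C-term); 48 h 37C; Bright-Glo luminescence; normalized vs S-PP and bald PP.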
# [2] = Cytotoxicity counterscreen for inhibitors of SARS-CoV-2 cell entry (AID 1645845); also: nearly all actives have a fitted effect of over 50% in size
# In short: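 ATP-content luminescence (ATPLite 1step, 15 min RT) read after 48 h compound exposure of Expi293F cells stably expressing human ACE2; normalized to cells-only wells and media-only wells.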
# [3] = molecular target: Papain (Carica papaya) (UniProt P00784); test: Primary qHTS assay for inhibitors of the protease papain (AID 1645873; active = well fitted curve in the direction sought with a large enough effect; an effect the other way counts as inactive or inconclusive;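 also: papain turnover of Z-FR-AMC read as the AMC fluorescence gain over 10 min; % is scaled to controls: 0 for no effect and ±100 for the full control effect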)
# [4] = Primary qHTS for inhibitors of nuclear receptor binding SET domain protein 2 (NSD2) in an isogenic RCH-ACV NSD2 p.E1099K mutant (9B) (AID 1645876; active = well fitted curve in the direction sought with a large enough effect; an effect the other way counts as inactive or inconclusive; also: nearly all actives have a fitted effect of over 70% in size; also: potency is read from the fitted curve at half-maximal effect)
# [5] = Primary qHTS for inhibitors of nuclear receptor binding SET domain protein 2 (NSD2) in an RCH-ACV wild type WT cells (2C) (AID 1645877; active = well fitted curve in the direction sought with a large enough effect; an effect the other way counts as inactive or inconclusive; also: nearly all actives have a fitted effect of over 70% in size; also: potency is read from the fitted curve at half-maximal effect)
# [6] = activity change, negative = inhibition: at 57.1 µM (top of the series) unless noted
# [7] = SARS-CoV-2 pseudovirus cell entry assay, luminescence, at 57.1 µM (top of the series)
# Papain (Carica papaya), sequence (P00784 whole entry, looked up, the tested form may be a part): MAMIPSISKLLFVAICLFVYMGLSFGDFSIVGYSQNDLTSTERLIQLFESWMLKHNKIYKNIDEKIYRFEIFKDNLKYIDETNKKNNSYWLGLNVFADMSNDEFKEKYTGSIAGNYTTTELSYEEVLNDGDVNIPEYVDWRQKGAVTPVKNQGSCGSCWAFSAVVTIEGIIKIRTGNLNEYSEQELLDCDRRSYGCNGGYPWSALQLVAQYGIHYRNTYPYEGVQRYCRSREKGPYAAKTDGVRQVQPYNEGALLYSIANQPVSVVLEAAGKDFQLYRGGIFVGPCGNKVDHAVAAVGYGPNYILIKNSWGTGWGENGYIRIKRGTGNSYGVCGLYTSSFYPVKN
smiles,measurement,setting,value
COc1cc(C)c(Sc2cnc(NC(=O)c3ccc(CNC(C)C(C)(C)C)cc3)s2)cc1C(=O)N1CCN(C(C)=O)CC1 (stereo unspecified),Potency,[1]; [6],12.6 µM (active)
C[N+](C)(C)CC(=O)O,Potency,[2],inactive
same,"activity change, negative = inhibition",[1]; [6],-0.459% and -19.8%
same,Potency,[3],inactive
COc1cc2nc(N3CCCN(C)CC3)nc(NC3CCN(Cc4ccccc4)CC3)c2cc1OC,Potency,[1]; [6],3.16 µM (active)
c1ccc2[nH]ccc2c1,Potency,[2],inactive
same,Potency,[1]; [6],inactive
NC1=NC(=O)N2CC12 (stereo unspecified),Potency,[2],inactive
same,"activity change, negative = inhibition",[1]; [7],-95.3%
same,"activity change, negative = inhibition","[1]; SARS-CoV-2 pseudovirus cell entry assay, luminescence, at 114 µM (top of the series)",-13.1%
same,Potency,[4],inactive
COC1=C[C@@H]2[C@@H]3Cc4ccc(OC)c(O)c4[C@]2(CCN3C)CC1=O,Potency,[2],inactive
same,"activity change, negative = inhibition",[1]; [6],-15.7%
same,Potency,[4],inactive
same,Potency,[5],inactive
Cc1c(C(=O)Nc2ccc(N3C[C@@H](C)O[C@@H](C)C3)nc2)cccc1-c1ccc(OC(F)(F)F)cc1,Potency,[1]; [6],inactive and 12.6 µM (active)
O=C(Nc1cccc(Cl)c1)Nc1ncc(CCNc2ncnc3ccsc23)s1,Potency,[1]; [6],3.16 µM (active)
CCN(CC)CCOc1ccc(Nc2ncc3cc(-c4c(Cl)cccc4Cl)c(=O)n(C)c3n2)cc1,Potency,[1]; [6],3.16 µM (active)
CCN(CC)c1ccc(C(=C2C=CC(=[N+](CC)CC)C=C2)c2cc(S(=O)(=O)O)ccc2S(=O)(=O)[O-])cc1,Potency,[1]; [6],inactive
COC(=O)c1ccc2c(C(=Nc3ccc(N(C)C(=O)CN4CCN(C)CC4)cc3)c3ccccc3)c(O)[nH]c2c1,Potency,[2],inactive
same,Potency,[1]; [6],17.8 µM (active)
same,"activity change, negative = inhibition",[1]; [6],-18.4%
CCN1CCN(CC(=O)Nc2ccc(-c3cccc4c(=O)cc(N5CCOCC5)oc34)c3sc4ccccc4c23)CC1,Potency,[1]; [6],5.62 µM (active)
CC(C)[C@H](CO)Nc1nc(Nc2ccc(C(=O)O)c(Cl)c2)c2ncn(C(C)C)c2n1,Potency,[2],inactive
same,"activity change, negative = inhibition",[1]; [6],-17.7%
O=C(c1ccc(Nc2nccc(-c3cc4ccccc4s3)n2)cc1)N1CCC(N2CCCC2)CC1,Potency,[1]; [6],11.2 µM (active)
Cc1ccc(C(=O)Nc2cccc(C(F)(F)F)c2)cc1-c1ccc2nc(NCCN3CCOCC3)ncc2c1,Potency,[2],inactive
same,Potency,[1]; [6],31.6 µM (active)
O=c1[nH]c2ccccc2n1C1CCN(Cc2ccc(-c3[nH]c4cc5ncnc5cc4nc3-c3ccccc3)cc2)CC1,Potency,[2],inactive
same,Potency,[4],2.95 µM (active)
CC(C[N+](C)(C)C)OC(N)=O (stereo unspecified),Potency,[2],inactive
same,Potency,[1]; [6],inactive
same,"activity change, negative = inhibition",[1]; [6],-6.96%
Cc1ccc(C(=O)N(CCCN)[C@@H](c2nc3cc(Cl)ccc3c(=O)n2Cc2ccccc2)C(C)C)cc1,"activity change, negative = inhibition",[1]; [6],-95.6%
C[C@@H]1CN(c2c(F)c(N)c3c(=O)c(C(=O)O)cn(C4CC4)c3c2F)C[C@H](C)N1,Potency,[2],inactive
same,"activity change, negative = inhibition","[1]; SARS-CoV-2 pseudovirus cell entry assay, luminescence, at 27.1 µM (top of the series)",-12.9%
same,"activity change, negative = inhibition",[1]; [7],-5.48%
O=C(Nc1ccc(F)c(C(F)(F)F)c1)Nc1nnc(-c2ccncc2)s1,"activity change, negative = inhibition",[1]; [6],-21.1%
COc1ccccc1-c1cccc(-c2c(O)c3cc(C#N)c(Cl)cc3[nH]c2=O)c1,Potency,[2],inactive
same,"activity change, negative = inhibition",[1]; [6],-22.8%
CC(C)CC(=O)Nc1n[nH]c2c1CN(C(=O)C1CCN(C)CC1)C2(C)C,Potency,[1]; [6],5.62 µM (active)
CC(=O)Nc1ccc([C@H](C)C(=O)Nc2ncc(C(C)C)s2)cc1,Potency,[1]; [6],3.55 µM (active)
CC(C)(C)COc1ccc(-n2cc(C(=O)O)cn2)cc1C#N,"activity change, negative = inhibition",[1]; [6],-72.8%
CC[C@@H](C(N)=O)N1CCCC1=O,Potency,[2],inactive
same,"activity change, negative = inhibition",[1]; [6],-1.29%
same,Potency,[3],inactive
same,Potency,[4],inactive
C=C1C(=CC=C2CCC[C@]3(C)[C@@H]([C@H](C)C=C[C@H](C)C(C)C)CC[C@@H]23)C[C@@H](O)C[C@@H]1O,Potency,[2],inactive
same,Potency,[1]; [6],inactive
Nc1ccccc1NC(=O)c1ccc(CNc2nccc(-c3cccnc3)n2)cc1,Potency,[1]; [6],inactive
COc1cc2c(cc1OC)CC(=O)N(CCCN(C)C[C@H]1Cc3cc(OC)c(OC)cc31)CC2,Potency,[2],inactive
same,"activity change, negative = inhibition",[1]; [6],-5.42% and -13.8%
CC(C)(C)c1cc(C=C(C#N)C#N)cc(Br)c1O,Potency,[2],inactive
same,Potency,[1]; [6],inactive
same,Potency,[4],inactive
same,Potency,[5],16.4 µM (active) and inactive
O=c1cc(CN2CCOCC2)occ1OCCCCCSc1ccnc2cc(C(F)(F)F)ccc12,Potency,[1]; [6],10 µM (active)
CN(C)CC/C=C1/c2ccccc2COc2ccc(CC(=O)O)cc21,Potency,[2],inactive
same,Potency,[1]; [6],inactive
same,"activity change, negative = inhibition",[1]; [6],-14.5%
Nc1nc(Nc2ccc(S(N)(=O)=O)cc2)nn1C(=O)c1c(F)cccc1F,Potency,[1]; [6],1 µM (active)
c1ccc(C2(c3ccccc3)CC2C2=NCCN2)cc1 (stereo unspecified),Potency,[2],inactive
same,"activity change, negative = inhibition",[1]; [6],-20.9%
same,Potency,[3],inactive
CC[C@@H]1C(=O)N(C)c2cnc(Nc3ccc(C(=O)NC4CCN(C)CC4)cc3OC)nc2N1C1CCCC1,"activity change, negative = inhibition",[1]; [6],-96.8%
O=C1[C@H](Cc2ccc(O)cc2)N2C(=O)CCN(C(=O)NCc3ccccc3)[C@H]2CN1Cc1cccc2ccccc12,"activity change, negative = inhibition",[1]; [6],-93.3%

# From PubChem BioAssay (NCATS)
